Experimental data: PubChem BioAssay (NCATS)
A number with no mark means an inactive call. Results filed as inconclusive are left out. Calls of active or inactive are those of the source. Unless noted, calls come from the whole dose curve; as a rule, active = well fitted curve in either direction with a large enough effect (not every such curve was filed as active); inconclusive = small, poorly fitted or top-dose-only effect, or another doubt; inactive = flat fitted curve, though single readings scatter.

Tests used:
[1] = target: Lysosomal acid glucosylceramidase (Homo sapiens) (UniProt P04062); test: Glucocerebrosidase-p2 (AID 348; in the data active = potency below about 10 µM; note: potency is the fitted concentration of half-maximal effect); settings: purified GBA, blue fluorogenic substrate, 40 min
Chain of Lysosomal acid glucosylceramidase (Homo sapiens) (P04062 whole entry, looked up): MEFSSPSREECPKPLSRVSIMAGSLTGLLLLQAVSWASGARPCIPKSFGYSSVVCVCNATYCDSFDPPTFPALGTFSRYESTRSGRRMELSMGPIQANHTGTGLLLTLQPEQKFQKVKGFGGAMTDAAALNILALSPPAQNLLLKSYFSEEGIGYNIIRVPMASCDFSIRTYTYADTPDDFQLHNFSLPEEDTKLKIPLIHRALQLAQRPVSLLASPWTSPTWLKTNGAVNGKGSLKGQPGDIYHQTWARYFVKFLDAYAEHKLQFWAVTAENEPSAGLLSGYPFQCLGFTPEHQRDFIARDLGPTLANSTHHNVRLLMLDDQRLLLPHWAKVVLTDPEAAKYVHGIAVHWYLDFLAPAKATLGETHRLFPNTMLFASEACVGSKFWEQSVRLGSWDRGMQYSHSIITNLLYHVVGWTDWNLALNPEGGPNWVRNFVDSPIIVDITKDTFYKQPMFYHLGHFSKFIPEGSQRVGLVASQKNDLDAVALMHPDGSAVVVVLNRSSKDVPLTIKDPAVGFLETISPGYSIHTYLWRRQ
Method in brief: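 Compounds titrated from 0.6 nM upwards against 0.2 nM enzyme in pH 5.9 citric acid/KH2PO4, taurocholate, tween-20; blue fluorogenic substrate 80 uM, 40 min room temperature, stopped and read Ex 365/Em 440 for AC50.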

[2] = AP1 Signaling Pathway (AID 357); settings: ME-180 AP-1-bla reporter, EGF-induced, beta-lactamase ratio, 5 h; at 7.69 µM (top of the series) unless noted;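 note: ME-180 reporter cells stimulated with EGF at its EC50 level; % is set by controls: 0 for no effect and ±100 for the full control effect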
Method in brief: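 Cells are seeded overnight, exposed to compound titrations and an EC50 level of EGF for 5 hours at 37 °C, then loaded with CCF4 dye for 2.5 hours. Beta-lactamase activity under the AP-1 element is read as a blue/green ratio.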

[3] = target: Cytochrome P450 1A2 (Homo sapiens) (UniProt P05177); test: p450-cyp1a2 (AID 410; calls by dose curve; note: potency is the fitted concentration of half-maximal effect;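 for activity change, negative = inhibition: -100% = full effect of reference inhibitor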); settings: recombinant CYP1A2, luciferin-ME demethylation, luminescence; series mostly up to 11.4 µM
Chain of Cytochrome P450 1A2 (Homo sapiens) (P05177 whole entry, looked up): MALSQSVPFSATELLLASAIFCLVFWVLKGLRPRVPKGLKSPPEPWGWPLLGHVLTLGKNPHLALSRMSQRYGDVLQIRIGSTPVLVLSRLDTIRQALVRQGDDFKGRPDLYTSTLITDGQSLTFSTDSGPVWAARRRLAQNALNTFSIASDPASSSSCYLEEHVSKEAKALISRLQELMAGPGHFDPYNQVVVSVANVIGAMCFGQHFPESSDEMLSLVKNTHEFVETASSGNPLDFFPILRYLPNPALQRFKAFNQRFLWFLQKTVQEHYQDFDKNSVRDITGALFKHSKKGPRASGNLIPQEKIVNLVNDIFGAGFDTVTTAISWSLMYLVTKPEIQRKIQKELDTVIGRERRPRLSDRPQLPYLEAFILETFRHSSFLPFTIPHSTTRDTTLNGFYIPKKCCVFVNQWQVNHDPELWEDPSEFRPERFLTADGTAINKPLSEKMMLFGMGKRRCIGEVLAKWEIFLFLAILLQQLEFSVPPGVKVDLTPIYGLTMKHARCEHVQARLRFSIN
Method in brief: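 Human CYP1A2 (20nM) demethylated Luciferin-ME at its Km (100uM) in 100mM KPO4. After 10 min compound preincubation, NADPH regeneration ran the reaction 60 min at room temperature. Luciferin was read by luminescence, normalized to 57 uM furafylline.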

[4] = Stat Signaling Pathway (AID 446); settings: ME-180 SIE beta-lactamase reporter, IL-6 stimulated, 5 h; at 7.69 µM (top of the series) unless noted;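 note: ME-180 cervical cancer cells given 40 pM IL-6 alongside compound; SIE-controlled beta-lactamase reporter measured as 460/530 nm FRET emission ratio; % is set by controls: 0 for no effect and ±100 for the full control effect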
Method in brief: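 ME-180 SIE-bla cells; overnight plating; cpd + IL-6 40 pM, 5 h, 37 C; LiveBLAzer 2.5 h RT; 460/530 nm emission ratio. Normalized to 300 pM IL-6 and 125 nM JAK inhibitor controls.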

[5] = target: Glucocorticoid receptor (Homo sapiens) (UniProt P04150); test: GR-GFP Redistribution (AID 450;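 active = compounds whose dose series gives a full or clear partial fitted curve of increased nuclear translocation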; note: potency is the fitted concentration of half-maximal effect); settings: U2OS GR-GFP nuclear translocation, laser cytometry, 2 h
Chain of Glucocorticoid receptor (Homo sapiens) (P04150 whole entry, looked up, the tested form may be a part): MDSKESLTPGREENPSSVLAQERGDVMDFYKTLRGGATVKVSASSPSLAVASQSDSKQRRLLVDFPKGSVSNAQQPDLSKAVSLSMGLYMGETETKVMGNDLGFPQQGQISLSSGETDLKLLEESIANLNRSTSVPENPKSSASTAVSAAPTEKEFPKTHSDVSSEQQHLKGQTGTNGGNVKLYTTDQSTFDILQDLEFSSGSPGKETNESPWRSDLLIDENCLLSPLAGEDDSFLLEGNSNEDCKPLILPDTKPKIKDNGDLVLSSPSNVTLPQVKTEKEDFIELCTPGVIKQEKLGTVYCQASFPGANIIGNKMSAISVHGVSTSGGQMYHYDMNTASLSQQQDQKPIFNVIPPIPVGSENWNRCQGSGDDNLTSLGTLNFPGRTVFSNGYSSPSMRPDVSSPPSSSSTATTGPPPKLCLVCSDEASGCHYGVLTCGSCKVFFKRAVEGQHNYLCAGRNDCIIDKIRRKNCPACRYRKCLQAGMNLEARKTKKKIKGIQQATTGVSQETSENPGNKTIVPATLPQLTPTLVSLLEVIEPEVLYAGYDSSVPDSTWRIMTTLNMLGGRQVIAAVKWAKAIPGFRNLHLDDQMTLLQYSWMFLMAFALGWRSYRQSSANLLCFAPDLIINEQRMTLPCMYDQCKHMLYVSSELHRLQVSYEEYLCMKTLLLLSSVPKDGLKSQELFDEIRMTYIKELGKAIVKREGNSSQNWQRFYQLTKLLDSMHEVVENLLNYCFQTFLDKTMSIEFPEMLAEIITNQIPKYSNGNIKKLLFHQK

[6] = target: Glucocorticoid receptor (Homo sapiens) (UniProt P04150); test: GR-EFC Redistribution (AID 451; calls by dose curve; note: potency is the fitted concentration of half-maximal effect); settings: CHO-K1 GR-EFC translocation, beta-gal luminescence, 2 h
Method in brief: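 Translocation of GR-ED fusion to nuclear EA restores b-gal, read by luminescence after 1 h room-temperature detection. Engineered CHO-K1 biosensor cells, 1,000/well, exposed 2 h at 37 C to titrations up to 46 uM final.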

[7] = target: Mitogen-activated protein kinase 10 (Mus musculus) (UniProt Q61831); test: JNK3 AlphaScreen Assay (AID 530); settings: JNK3 lysate, c-Jun phosphorylation; series mostly up to 11.4 µM;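 note: kinase came from lysate of stimulated human HepG2 cells; signal reports phosphorylation of biotinylated GST-cJun 1-79 at Ser73 with 10 µM ATP; % is set by controls: 0 for no effect and ±100 for the full control effect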
Method in brief: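 Room-temperature AlphaScreen kinase assay; pre-activated HepG2 lysate as JNK3 source, biotin-GST-cJun(1-79) substrate, 10 uM ATP, compound 15 min preincubation.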

[8] = target: 3',5'-cyclic-AMP phosphodiesterase 4B (Homo sapiens) (UniProt Q07343); test: qHTS Assay for Inhibitors of PDE-IV (AID 607; active = well fitted activation curve with a large enough effect in the main read-out, with a control signal flat, not every such curve was filed as active; note: % of control where 0% means no effect); settings: HEK293 ACTOne CNG channel cells, membrane potential fluorescence; series mostly up to 22.9 µM
Chain of 3',5'-cyclic-AMP phosphodiesterase 4B (Homo sapiens) (Q07343 whole entry, looked up): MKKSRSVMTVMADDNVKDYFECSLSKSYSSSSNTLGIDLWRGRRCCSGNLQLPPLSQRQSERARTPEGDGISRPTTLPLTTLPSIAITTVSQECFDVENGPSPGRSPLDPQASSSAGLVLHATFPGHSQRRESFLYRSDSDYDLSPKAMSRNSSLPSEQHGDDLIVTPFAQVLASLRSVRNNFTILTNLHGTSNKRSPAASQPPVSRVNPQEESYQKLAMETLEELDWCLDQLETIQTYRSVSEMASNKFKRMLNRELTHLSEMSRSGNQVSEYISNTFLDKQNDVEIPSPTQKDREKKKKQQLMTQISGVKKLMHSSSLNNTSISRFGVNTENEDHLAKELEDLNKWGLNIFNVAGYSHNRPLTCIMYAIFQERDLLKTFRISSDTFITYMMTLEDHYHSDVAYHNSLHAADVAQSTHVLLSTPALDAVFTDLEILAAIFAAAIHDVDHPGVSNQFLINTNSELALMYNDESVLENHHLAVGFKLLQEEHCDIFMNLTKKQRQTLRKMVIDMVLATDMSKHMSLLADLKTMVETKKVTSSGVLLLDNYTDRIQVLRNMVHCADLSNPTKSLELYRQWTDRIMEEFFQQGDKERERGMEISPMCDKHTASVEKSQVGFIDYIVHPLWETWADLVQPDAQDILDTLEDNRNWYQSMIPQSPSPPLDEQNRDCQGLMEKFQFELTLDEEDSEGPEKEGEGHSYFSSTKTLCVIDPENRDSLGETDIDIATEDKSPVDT
Method in brief: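 ACTOne HEK293 cells carry a modified cAMP-gated CNG channel and express endogenous PDE4; plated 1000 cells/well, compounds up to 22.9 uM final. Membrane-potential dye fluorescence (ex 535/em 590) was read; parental cells received 10 uM forskolin + 100 uM RO 20-1724.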

[9] = target: Cytochrome P450 2C9 (Homo sapiens) (UniProt P11712); test: qHTS Assay for Inhibitors and Substrates of Cytochrome P450 2C9 (AID 883; active = well fitted curve in the direction sought with a large enough effect; an effect the other way counts as inactive or inconclusive; note: nearly all actives have a fitted effect of over 60% in size; note: potency is the fitted concentration of half-maximal effect; for activity change, negative = inhibition: % is set by controls: 0 for no effect and ±100 for the full control effect); settings: recombinant CYP2C9, luciferin-H luminescence, 60 min; series mostly up to 11.4 µM
Chain of Cytochrome P450 2C9 (Homo sapiens) (P11712 whole entry, looked up): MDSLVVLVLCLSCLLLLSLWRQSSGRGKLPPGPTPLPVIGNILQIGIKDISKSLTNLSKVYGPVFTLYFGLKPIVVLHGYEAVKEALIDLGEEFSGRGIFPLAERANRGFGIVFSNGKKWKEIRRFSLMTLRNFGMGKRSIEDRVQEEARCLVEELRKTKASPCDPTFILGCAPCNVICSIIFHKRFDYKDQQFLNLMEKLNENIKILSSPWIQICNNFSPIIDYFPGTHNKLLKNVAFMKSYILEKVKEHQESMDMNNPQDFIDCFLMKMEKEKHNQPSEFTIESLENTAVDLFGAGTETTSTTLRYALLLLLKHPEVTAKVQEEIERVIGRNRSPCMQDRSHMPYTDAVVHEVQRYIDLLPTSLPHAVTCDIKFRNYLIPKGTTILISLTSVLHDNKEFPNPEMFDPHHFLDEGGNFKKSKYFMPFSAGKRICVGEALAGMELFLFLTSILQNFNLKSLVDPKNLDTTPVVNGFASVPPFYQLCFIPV
Method in brief: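 Luminescent read-out of deoxyluciferin hydroxylation, normalized to 57uM sulphaphenazole (AC100). Reaction: 10nM enzyme, 100uM Luciferin-H (equal to KM), 25mM KPO4, 10 min compound preincubation, then 60 min with NADPH regeneration, both at 37C.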

[10] = target: Cytochrome P450 2D6 (Homo sapiens) (UniProt P10635); test: qHTS Assay for Inhibitors and Substrates of Cytochrome P450 2D6 (AID 891; active = well fitted curve in the direction sought with a large enough effect; an effect the other way counts as inactive or inconclusive; note: potency is the fitted concentration of half-maximal effect; nearly all actives have a fitted effect of over 60% in size); settings: recombinant CYP2D6, luciferin-ME EGE luminescence; series mostly up to 11.4 µM
Chain of Cytochrome P450 2D6 (Homo sapiens) (P10635 whole entry, looked up): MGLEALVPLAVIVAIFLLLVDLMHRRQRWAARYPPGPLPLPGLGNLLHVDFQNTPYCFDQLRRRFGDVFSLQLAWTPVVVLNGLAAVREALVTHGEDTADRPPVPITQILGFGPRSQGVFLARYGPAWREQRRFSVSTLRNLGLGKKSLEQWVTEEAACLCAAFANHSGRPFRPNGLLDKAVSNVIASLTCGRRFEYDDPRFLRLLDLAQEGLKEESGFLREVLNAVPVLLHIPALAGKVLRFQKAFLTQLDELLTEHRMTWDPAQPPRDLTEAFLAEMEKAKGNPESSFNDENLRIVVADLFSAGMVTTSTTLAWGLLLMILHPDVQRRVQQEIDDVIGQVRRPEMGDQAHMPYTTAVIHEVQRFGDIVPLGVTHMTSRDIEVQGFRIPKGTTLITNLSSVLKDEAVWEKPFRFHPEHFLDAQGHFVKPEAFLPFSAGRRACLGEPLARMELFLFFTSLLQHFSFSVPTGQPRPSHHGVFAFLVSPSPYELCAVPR
Method in brief: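 Human CYP2D6 (5 nM) with 30 uM Luciferin-ME EGE (at Km) in 100 mM KPO4, compound preincubated 10 min, then NADPH regeneration system for 60 min at room temperature. Luciferin read by luminescence; normalized to 1.43 uM quinidine.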

[11] = target: Cytochrome P450 3A4 (Homo sapiens) (UniProt P08684); test: qHTS Assay for Activators of Cytochrome P450 3A4 (AID 885; active = well fitted curve in the direction sought with a large enough effect; an effect the other way counts as inactive or inconclusive; note: nearly all actives have a fitted effect of over 65% in size); settings: recombinant CYP3A4, Luciferin-PPXE luminescence, 60 min; series mostly up to 11.4 µM
Chain of Cytochrome P450 3A4 (Homo sapiens) (P08684 whole entry, looked up): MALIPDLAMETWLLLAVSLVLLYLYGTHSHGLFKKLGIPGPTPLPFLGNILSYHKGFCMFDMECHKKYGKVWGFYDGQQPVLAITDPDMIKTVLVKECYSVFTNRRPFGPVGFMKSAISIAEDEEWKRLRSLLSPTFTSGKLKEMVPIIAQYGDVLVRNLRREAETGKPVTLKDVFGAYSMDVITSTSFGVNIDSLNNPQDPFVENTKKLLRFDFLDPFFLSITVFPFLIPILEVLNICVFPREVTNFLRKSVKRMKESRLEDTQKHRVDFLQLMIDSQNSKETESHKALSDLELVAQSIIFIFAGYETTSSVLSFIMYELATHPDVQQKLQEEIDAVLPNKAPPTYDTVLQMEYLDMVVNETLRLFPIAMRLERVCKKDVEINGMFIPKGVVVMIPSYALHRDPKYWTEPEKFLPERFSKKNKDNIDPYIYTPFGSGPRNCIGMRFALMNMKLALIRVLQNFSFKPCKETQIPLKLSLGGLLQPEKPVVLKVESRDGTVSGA
Method in brief: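 20nM CYP3A4 + 25uM Luciferin-PPXE (=KM), 200mM KPO4; cpd 10 min RT; NADPH regen, 60 min RT; stop w/ detection buffer, 20 min; luminescence. Normalized to 57 uM ketoconazole.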

[12] = target: Cytochrome P450 2C19 (Homo sapiens) (UniProt P33261); test: qHTS Assay for Inhibitors and Substrates of Cytochrome P450 2C19 (AID 899; active = well fitted curve in the direction sought with a large enough effect; an effect the other way counts as inactive or inconclusive; note: potency is the fitted concentration of half-maximal effect; nearly all actives have a fitted effect of over 60% in size); settings: recombinant CYP2C19, luciferin-H EGE luminescence; series mostly up to 11.4 µM
Chain of Cytochrome P450 2C19 (Homo sapiens) (P33261 whole entry, looked up): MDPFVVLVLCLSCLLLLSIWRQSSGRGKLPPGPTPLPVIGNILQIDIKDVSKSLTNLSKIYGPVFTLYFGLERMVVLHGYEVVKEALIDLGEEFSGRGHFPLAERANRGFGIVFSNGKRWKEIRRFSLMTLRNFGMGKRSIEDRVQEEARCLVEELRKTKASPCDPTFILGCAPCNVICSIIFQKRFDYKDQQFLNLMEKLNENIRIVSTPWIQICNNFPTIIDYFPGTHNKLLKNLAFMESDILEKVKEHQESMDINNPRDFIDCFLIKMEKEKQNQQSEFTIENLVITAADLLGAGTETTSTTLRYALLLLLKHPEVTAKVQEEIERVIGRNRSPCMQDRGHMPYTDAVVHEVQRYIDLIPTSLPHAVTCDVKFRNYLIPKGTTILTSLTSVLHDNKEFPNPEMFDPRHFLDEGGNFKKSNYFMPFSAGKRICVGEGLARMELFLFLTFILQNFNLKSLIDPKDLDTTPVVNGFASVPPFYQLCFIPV
Method in brief: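 Luminescence readout of luciferin formed from 10uM Luciferin-H EGE (KM level) by 5 nM CYP2C19 in 50mM KPO4. 60 min NADPH-driven reaction at 37C after 10 min compound preincubation; data scaled to 57uM ketoconazole inhibition.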

Structure (SMILES): c1ccc([P+](CC[P+](c2ccccc2)(c2ccccc2)c2ccccc2)(c2ccccc2)c2ccccc2)cc1
- Potency [1]: > 11.4 µM
- activity change, negative = inhibition [2]: 1.2%
- Potency [3]: inactive
- activity, negative = inhibition [4]: 7.49%
- Potency [5]: > 46 µM
- Potency [6]: > 9.22 µM
- Potency [7]: inactive
- Potency [8]: inactive

Structure (SMILES): Cc1ccc(C2=C(Cl)C(=O)C(c3ccc(C)cc3)=C(Cl)C2=O)cc1
- Potency [1]: > 11.4 µM
- activity change, negative = inhibition [2]: 4.65%
- activity change, negative = inhibition [3]: -16.9% [at 2.29 µM]
- activity, negative = inhibition [4]: -13.6%
- Potency [5]: > 46 µM
- Potency [6]: > 9.22 µM
- Potency [7]: inactive
- Potency [8]: inactive
- Potency [9]: 1.58 µM (active)

Structure (SMILES): O=C(O)/C=C\C(=O)Nc1cccc2c1-c1ccccc1C2=O
- Potency [1]: > 11.4 µM
- activity change, negative = inhibition [2]: -2.3%
- Potency [3]: 2.51 µM (active)
- activity, negative = inhibition [4]: -4.51%
- Potency [5]: > 46 µM
- Potency [6]: > 9.22 µM
- Potency [7]: inactive
- Potency [8]: inactive

Structure (SMILES): O[C@@H](c1cc([C@@]23C[C@H]4CC[C@@H]2C[C@H](C4)C3)nc2c(Cl)cc(Cl)cc12)[C@@H]1CCCCN1
- Potency [1]: > 11.4 µM
- activity change, negative = inhibition [2]: 1.64%
- activity change, negative = inhibition [3]: -10.5% [at 2.29 µM]
- activity, negative = inhibition [4]: 0.88%
- Potency [5]: > 46 µM
- Potency [6]: > 9.22 µM
- Potency [7]: inactive
- Potency [8]: inactive

Structure (SMILES): CC1CCC(C(=O)O)([C@H](Br)C(=O)O)CC1 (stereo not given in full)
- Potency [1]: > 11.4 µM
- activity change, negative = inhibition [2]: -2.54%
- Potency [3]: inactive
- activity, negative = inhibition [4]: 8%
- Potency [5]: > 46 µM
- Potency [6]: > 9.22 µM
- Potency [7]: inactive
- Potency [8]: inactive

Structure (SMILES): N[C@@H](Cc1cccnn1)C(=O)O
- Potency [1]: > 11.4 µM
- activity change, negative = inhibition [2]: 2.23%
- Potency [3]: 3.16 µM (active)
- activity, negative = inhibition [4]: 2.86%
- Potency [5]: > 46 µM
- Potency [6]: > 9.22 µM
- Potency [7]: inactive
- Potency [8]: inactive

Structure (SMILES): O=C1C2[C@@H](c3ccccc3)N[C@@H](c3ccccc3)C1[C@H](c1ccccc1)N[C@H]2c1ccccc1
- Potency [1]: > 11.4 µM
- activity change, negative = inhibition [2]: -5.02%
- Potency [3]: inactive
- activity, negative = inhibition [4]: 1.27%
- Potency [5]: > 46 µM
- Potency [6]: > 9.22 µM
- Potency [7]: inactive
- Potency [8]: inactive

Structure (SMILES): C[C@@]12CC[C@@H]3[C@H](CCC4=CC(=O)CC[C@]43C)[C@@H]1CC[C@@H]2C(=O)Cn1cnc2c(=S)nc[nH]c21
- Potency [1]: > 11.4 µM
- activity change, negative = inhibition [2]: 2.82%
- Potency [3]: inactive
- activity, negative = inhibition [4]: -2.06%
- Potency [5]: > 46 µM
- Potency [6]: > 9.22 µM
- Potency [7]: inactive
- Potency [8]: inactive

Structure (SMILES): COc1ncc2nc(CCc3ccccc3)c(=O)n(C)c2n1
- Potency [1]: > 11.4 µM
- activity change, negative = inhibition [2]: -29.7%
- Potency [3]: 5.01 µM (active)
- activity, negative = inhibition [4]: -1.2%
- Potency [5]: > 9.22 µM
- Potency [6]: > 46 µM
- Potency [7]: inactive
- Potency [8]: inactive

Structure (SMILES): COc1ccc2c3c(ccc2c1)N[C@H](C(=O)O)CC3
- Potency [1]: > 11.4 µM
- activity change, negative = inhibition [2]: -4.14%
- Potency [3]: 0.501 µM (active)
- activity, negative = inhibition [4]: -6.67%
- Potency [5]: > 46 µM
- Potency [6]: > 9.22 µM
- Potency [7]: inactive
- Potency [8]: inactive

Structure (SMILES): CN(C)CCC(=O)[C@@]1(O)CC[C@H]2[C@H]3CC=C4C[C@@H](O)CC[C@]4(C)[C@H]3CC[C@]21C
- Potency [1]: > 11.4 µM
- activity change, negative = inhibition [2]: 3.32%
- Potency [3]: inactive
- activity, negative = inhibition [4]: -18.3%
- Potency [5]: > 46 µM
- Potency [6]: > 9.22 µM
- Potency [7]: inactive
- Potency [8]: inactive

Structure (SMILES): Oc1c(Br)cc(CN(Cc2cc(Br)c(O)c(Br)c2)C2CCCCC2)cc1Br
- Potency [1]: > 11.4 µM
- activity change, negative = inhibition [2]: 11.3%
- activity change, negative = inhibition [3]: -5.7% [at 2.29 µM]
- activity, negative = inhibition [4]: -10.4%
- Potency [5]: > 46 µM
- Potency [6]: > 9.22 µM
- Potency [7]: inactive
- Potency [8]: inactive
- Potency [9]: 2.51 µM (active)
- Potency [10]: 2.51 µM (active)

Structure (SMILES): Cc1cc(C)cc(C(=N)c2ccccc2Cc2cccc3ccccc23)c1
- Potency [1]: > 11.4 µM
- activity change, negative = inhibition [2]: 1.53%
- activity change, negative = inhibition [3]: -5.4% [at 2.29 µM]
- activity, negative = inhibition [4]: 8.92%
- Potency [5]: > 46 µM
- Potency [6]: > 9.22 µM
- Potency [7]: inactive
- Potency [8]: inactive
- Potency [9]: inactive
- Potency [11]: inactive
- Potency [12]: 1.58 µM (active)

Structure (SMILES): CC1CCC(O)([C@](C)(C(=O)O)c2ccccc2)CC1 (stereo not given in full)
- Potency [1]: > 11.4 µM
- activity change, negative = inhibition [2]: -5.12%
- Potency [3]: inactive
- activity, negative = inhibition [4]: -1.34%
- Potency [5]: > 46 µM
- Potency [6]: > 9.22 µM
- Potency [7]: inactive
- Potency [8]: inactive

Structure (SMILES): CCCC1c2c(ccc3ccccc23)Oc2ccc3ccccc3c21
- Potency [1]: > 11.4 µM
- activity change, negative = inhibition [2]: 11%
- Potency [3]: 0.631 µM (active)
- activity, negative = inhibition [4]: 10.6%
- Potency [5]: > 46 µM
- Potency [6]: > 9.22 µM
- Potency [7]: inactive
- Potency [8]: inactive

Structure (SMILES): COc1ccc(Cc2ccccc2C(=O)O)c2ccccc12
- Potency [1]: > 11.4 µM
- activity change, negative = inhibition [2]: -1.93%
- activity change, negative = inhibition [3]: 2.8% [at 2.29 µM]
- activity, negative = inhibition [4]: -28.9%
- Potency [5]: > 46 µM
- Potency [6]: > 9.22 µM
- Potency [7]: inactive
- Potency [8]: inactive
- Potency [9]: 3.98 µM (active)
